From the supplement of paper PMC10849652
Of roughly 8,800 targets only a part is listed; those with a hit were picked by preference. About 0.5% of all pairs of compound and target were hits. A number with no mark means an inactive call.

Columns and labels:
Test in all cases: log2 fold change, soluble protein after heating vs DMSO (PISA); higher = thermal stabilisation; K562 lysate, 10 uM; active = over 0.2 and 3.5 SD of the protein, either way, in both replicates (recomputed)
[1] = compound: CCCS(=O)(=O)Nc1ccc(F)c(C(=O)c2c[nH]c3ncc(-c4ccc(Cl)cc4)cc23)c1F [vemurafenib]
Method in brief: (§1)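 Pellets of K562 cells were dounce-homogenised in PBS pH 7.4 with 1 mM MgCl2, and the crude extract was held at 1 mg/mL protein for a 30 min treatment with 10 μM compound. Aliquots were heated for 3 min over 48°C-58°C and pooled before NP-40 was added to 0.5% at 4°C. The supernatant from 21,000xg for 90 min was quantified by TMTpro 16plex LC-MS/MS with channel sums equalised. Values are reported from duplicates as log-two fold change in thermal stability relative to solvent controls.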

[2] = compound: CCCS(=O)(=O)Nc1ccc(F)c(C(=O)c2c[nH]c3ncc(Cl)cc23)c1F
Method in brief: as §1

[3] = compound: CCN(CCCOc1ccc2c(Nc3cc(CC(=O)Nc4cccc(F)c4)[nH]n3)ncnc2c1)CCOP(=O)(O)O [barasertib]
Method in brief: as §1

[4] = compound: CC[C@@H]1C(=O)N(C)c2cnc(Nc3ccc(C(=O)NC4CCN(C)CC4)cc3OC)nc2N1C1CCCC1
Method in brief: as §1

[5] = compound: CC[C@@H]1C(=O)N(C)c2cnc(Nc3ccc(C(=O)N[C@H]4CC[C@H](N5CCN(CC6CC6)CC5)CC4)cc3OC)nc2N1C(C)C [volasertib]
Method in brief: as §1

[6] = compound: CCn1c(C(=O)N(C2CC2)C2CC2)cc2c3c(ncn3C)c(Nc3cc(C)n(C)n3)nc21
Method in brief: as §1

[7] = compound: CCn1cc(-c2ccnc3[nH]c(-c4cccc(CN(C)C)c4)cc23)c(-c2ccc(NC(=O)N(C)C)cc2)n1
Method in brief: as §1

[8] = compound: CN1CCC(CNc2ccc3ncc(-c4cccc(OC(F)(F)F)c4)n3n2)CC1
Method in brief: as §1

[9] = compound: CN1CCN(CCOc2cc(OC3CCOCC3)c3c(Nc4c(Cl)ccc5c4OCO5)ncnc3c2)CC1 [saracatinib]
Method in brief: as §1

[10] = compound: CN1CCN(c2nc(C3=C(c4c[nH]c5ccccc45)C(=O)NC3=O)c3ccccc3n2)CC1 [sotrastaurin]
Method in brief: as §1

[11] = compound: CN1CC[C@H](c2c(O)cc(O)c3c(=O)cc(-c4ccccc4Cl)oc23)[C@H](O)C1 [alvocidib]
Method in brief: as §1

[12] = compound: CN1CCc2c(c3ccccc3n2Cc2ccc(C(=O)NO)cc2)C1 [Tubastatin A]
Method in brief: as §1

[13] = compound: CNC(=O)C1=CC=CC=C1NC2=NC(=NC=C2Cl)NC3=C(C=C(C=C3)N4CCOCC4)OC
Method in brief: as §1

[14] = compound: CNC(=O)c1ccc(Nc2ncc(C(F)(F)F)c(NCc3nccnc3N(C)S(C)(=O)=O)n2)cc1 [defactinib]
Method in brief: as §1

[15] = compound: CNc1nc(-c2ccc3c(N)n[nH]c3c2)cc(N2C[C@@H](C(=O)NC3CCCCC3)CC[C@H]2C)n1
Method in brief: as §1

[16] = compound: COC(=O)N[C@@H](C)CNc1nccc(-c2cn(C(C)C)nc2-c2cc(Cl)cc(NS(C)(=O)=O)c2F)n1 [encorafenib]
Method in brief: as §1

[17] = compound: COC(=O)[C@H](CCSC)NC(=O)C1=C(C=C(C=C1)NC[C@H](CS)N)C2=CC=CC=C2
Method in brief: as §1

[18] = compound: COc1cc(Nc2ncc3c(n2)-c2ccc(Cl)cc2C(c2c(F)cccc2OC)=NC3)ccc1C(=O)O [alisertib]
Method in brief: as §1

[19] = compound: COc1cc2nc(-c3cc(F)ccc3O)nc(N[C@@H]3CNC[C@H]3C(C)(C)O)c2cc1OC
Method in brief: as §1

[20] = compound: COc1cc2ncnc(Nc3ccc(F)c(Cl)c3)c2cc1OCCCN1CCOCC1 [gefitinib]
Method in brief: as §1

UniProt O75419, sequence (O75419 whole entry, looked up): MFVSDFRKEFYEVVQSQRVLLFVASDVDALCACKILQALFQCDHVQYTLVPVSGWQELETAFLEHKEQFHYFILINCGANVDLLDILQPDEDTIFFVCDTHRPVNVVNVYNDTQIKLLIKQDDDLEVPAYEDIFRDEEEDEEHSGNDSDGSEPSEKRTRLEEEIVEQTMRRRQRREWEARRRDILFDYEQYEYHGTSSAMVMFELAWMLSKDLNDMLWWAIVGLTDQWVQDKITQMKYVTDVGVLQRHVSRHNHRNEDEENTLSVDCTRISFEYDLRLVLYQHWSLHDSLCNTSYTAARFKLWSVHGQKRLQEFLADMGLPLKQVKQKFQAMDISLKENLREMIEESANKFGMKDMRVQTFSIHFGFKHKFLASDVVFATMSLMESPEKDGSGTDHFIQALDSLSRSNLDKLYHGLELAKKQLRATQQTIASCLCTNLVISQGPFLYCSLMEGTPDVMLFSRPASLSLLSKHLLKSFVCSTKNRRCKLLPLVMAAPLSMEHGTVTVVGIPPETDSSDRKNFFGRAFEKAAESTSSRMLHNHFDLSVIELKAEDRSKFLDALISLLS
UniProt P56945, sequence (P56945 whole entry, looked up): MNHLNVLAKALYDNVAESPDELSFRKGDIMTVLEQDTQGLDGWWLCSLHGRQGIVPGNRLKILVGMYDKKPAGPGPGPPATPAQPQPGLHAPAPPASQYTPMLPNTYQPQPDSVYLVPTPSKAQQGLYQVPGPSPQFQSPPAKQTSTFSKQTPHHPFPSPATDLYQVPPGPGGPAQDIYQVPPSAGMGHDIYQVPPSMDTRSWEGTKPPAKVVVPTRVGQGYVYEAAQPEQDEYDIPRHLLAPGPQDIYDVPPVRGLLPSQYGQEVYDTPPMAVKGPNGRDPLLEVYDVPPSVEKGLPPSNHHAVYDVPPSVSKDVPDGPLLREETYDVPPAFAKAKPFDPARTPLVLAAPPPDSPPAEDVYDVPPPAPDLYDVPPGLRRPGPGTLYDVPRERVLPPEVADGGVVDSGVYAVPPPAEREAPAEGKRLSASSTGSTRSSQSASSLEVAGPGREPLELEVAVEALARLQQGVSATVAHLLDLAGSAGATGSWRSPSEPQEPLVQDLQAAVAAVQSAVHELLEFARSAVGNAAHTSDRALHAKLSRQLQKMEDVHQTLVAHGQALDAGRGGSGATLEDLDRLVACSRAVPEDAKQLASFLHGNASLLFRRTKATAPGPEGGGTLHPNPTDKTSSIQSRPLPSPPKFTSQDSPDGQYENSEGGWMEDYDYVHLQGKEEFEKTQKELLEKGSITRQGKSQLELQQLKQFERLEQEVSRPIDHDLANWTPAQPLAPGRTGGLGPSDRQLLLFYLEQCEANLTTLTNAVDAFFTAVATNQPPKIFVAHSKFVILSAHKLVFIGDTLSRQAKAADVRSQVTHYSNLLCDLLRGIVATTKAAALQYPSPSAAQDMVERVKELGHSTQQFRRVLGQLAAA
UniProt Q6PJG6, sequence (Q6PJG6 whole entry, looked up): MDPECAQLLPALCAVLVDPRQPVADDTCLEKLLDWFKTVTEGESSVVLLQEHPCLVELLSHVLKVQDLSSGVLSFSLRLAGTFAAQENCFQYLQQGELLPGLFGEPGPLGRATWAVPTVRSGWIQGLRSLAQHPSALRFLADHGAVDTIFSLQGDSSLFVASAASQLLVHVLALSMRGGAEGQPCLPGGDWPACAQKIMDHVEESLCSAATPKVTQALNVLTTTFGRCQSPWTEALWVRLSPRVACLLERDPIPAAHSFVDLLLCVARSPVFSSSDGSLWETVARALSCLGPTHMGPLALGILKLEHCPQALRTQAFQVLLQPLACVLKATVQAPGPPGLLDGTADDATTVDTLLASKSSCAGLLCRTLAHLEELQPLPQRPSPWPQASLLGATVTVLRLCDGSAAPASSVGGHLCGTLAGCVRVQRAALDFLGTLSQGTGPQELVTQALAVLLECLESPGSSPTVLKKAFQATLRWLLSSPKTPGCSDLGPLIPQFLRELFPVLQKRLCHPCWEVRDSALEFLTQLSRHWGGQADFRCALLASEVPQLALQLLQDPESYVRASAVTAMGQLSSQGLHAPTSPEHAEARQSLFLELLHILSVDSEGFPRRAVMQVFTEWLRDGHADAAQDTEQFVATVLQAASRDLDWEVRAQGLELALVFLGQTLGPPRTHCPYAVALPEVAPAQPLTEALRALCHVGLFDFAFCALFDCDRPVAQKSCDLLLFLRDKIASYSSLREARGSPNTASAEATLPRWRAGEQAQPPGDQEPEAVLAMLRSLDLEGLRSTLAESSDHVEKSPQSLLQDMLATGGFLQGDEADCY
UniProt Q9H3K6, sequence (Q9H3K6 whole entry, looked up): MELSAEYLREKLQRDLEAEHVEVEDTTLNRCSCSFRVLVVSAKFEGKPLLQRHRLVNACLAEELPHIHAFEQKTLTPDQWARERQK
UniProt Q8TAP6, sequence (Q8TAP6 whole entry, looked up): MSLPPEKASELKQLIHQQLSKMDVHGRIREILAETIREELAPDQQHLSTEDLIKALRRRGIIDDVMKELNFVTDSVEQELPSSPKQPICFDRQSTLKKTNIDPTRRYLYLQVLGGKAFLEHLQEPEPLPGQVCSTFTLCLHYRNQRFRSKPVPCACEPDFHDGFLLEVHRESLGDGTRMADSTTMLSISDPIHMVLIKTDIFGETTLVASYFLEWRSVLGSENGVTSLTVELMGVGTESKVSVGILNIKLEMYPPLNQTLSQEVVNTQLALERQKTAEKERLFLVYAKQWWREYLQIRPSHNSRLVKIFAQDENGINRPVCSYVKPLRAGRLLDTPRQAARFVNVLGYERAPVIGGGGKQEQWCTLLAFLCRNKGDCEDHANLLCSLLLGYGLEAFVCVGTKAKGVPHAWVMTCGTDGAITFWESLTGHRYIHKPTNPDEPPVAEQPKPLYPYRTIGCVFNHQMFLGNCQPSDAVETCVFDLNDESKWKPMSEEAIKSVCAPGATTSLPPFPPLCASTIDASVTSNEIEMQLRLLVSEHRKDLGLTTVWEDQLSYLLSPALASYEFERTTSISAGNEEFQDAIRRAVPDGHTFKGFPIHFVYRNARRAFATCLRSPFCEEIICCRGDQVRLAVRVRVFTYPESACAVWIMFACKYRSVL
UniProt O95674, sequence (O95674 whole entry, looked up): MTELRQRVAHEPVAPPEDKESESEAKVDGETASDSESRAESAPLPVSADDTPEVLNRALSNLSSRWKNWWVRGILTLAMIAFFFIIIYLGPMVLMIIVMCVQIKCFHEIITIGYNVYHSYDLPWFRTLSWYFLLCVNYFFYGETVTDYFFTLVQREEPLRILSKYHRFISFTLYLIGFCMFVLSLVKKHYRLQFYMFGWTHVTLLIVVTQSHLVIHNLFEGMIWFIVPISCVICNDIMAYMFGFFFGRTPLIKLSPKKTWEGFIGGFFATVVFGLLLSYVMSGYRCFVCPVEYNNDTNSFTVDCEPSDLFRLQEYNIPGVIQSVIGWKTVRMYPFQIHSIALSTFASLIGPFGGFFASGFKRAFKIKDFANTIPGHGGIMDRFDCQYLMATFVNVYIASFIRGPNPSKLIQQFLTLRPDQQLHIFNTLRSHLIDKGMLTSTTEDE
UniProt P06493, sequence (P06493 whole entry, looked up): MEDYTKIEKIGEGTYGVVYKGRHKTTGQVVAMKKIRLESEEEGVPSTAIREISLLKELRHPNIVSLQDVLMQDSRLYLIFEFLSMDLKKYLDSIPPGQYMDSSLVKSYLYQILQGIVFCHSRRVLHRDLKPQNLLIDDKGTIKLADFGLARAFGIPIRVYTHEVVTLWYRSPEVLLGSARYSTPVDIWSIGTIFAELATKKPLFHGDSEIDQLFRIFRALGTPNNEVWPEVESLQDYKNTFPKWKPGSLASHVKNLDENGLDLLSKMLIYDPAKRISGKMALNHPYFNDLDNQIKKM
UniProt P08962, sequence (P08962 whole entry, looked up): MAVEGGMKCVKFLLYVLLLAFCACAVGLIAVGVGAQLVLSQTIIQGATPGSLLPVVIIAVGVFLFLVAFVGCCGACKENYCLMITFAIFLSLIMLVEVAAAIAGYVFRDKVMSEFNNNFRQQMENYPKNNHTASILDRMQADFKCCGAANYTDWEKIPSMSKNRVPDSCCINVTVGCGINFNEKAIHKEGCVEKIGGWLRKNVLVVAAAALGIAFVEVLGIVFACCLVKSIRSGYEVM
UniProt P51946, sequence (P51946 whole entry, looked up): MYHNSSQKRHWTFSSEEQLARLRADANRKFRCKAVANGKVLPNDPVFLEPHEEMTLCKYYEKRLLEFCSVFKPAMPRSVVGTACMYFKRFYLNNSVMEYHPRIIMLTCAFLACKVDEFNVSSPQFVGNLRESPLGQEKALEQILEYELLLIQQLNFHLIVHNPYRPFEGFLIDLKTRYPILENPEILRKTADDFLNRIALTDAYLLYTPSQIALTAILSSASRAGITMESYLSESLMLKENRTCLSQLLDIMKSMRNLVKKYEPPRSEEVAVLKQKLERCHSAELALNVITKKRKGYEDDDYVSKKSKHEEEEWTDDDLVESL
UniProt P55211, sequence (P55211 whole entry, looked up): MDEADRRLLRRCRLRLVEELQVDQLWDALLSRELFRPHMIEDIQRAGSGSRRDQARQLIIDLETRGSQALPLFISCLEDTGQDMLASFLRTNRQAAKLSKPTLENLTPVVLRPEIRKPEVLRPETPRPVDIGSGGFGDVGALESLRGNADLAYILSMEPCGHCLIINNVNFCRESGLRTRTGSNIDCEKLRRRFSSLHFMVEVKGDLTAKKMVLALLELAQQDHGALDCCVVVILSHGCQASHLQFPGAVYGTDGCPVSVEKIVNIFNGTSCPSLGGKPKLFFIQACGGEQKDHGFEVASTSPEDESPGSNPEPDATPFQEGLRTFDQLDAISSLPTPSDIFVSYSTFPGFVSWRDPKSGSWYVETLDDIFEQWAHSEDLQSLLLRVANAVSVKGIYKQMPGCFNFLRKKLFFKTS
UniProt Q8WUX2, sequence (Q8WUX2 whole entry, looked up): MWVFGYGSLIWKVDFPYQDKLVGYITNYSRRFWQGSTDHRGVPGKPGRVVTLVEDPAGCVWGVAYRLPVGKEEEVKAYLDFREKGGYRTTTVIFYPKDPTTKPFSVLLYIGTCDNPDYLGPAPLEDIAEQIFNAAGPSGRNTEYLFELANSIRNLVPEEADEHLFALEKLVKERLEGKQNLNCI

Row | Target | log2 fold change [1] | log2 fold change [2] | log2 fold change [3] | log2 fold change [4] | log2 fold change [5] | log2 fold change [6] | log2 fold change [7] | log2 fold change [8] | log2 fold change [9] | log2 fold change [10] | log2 fold change [11] | log2 fold change [12] | log2 fold change [13] | log2 fold change [14] | log2 fold change [15] | log2 fold change [16] | log2 fold change [17] | log2 fold change [18] | log2 fold change [19] | log2 fold change [20]
1 | CDK1 (UniProt P06493) | 0.012 | -0.017 | -0.029 | -0.041 | -0.037 | -0.006 | -0.056 | -0.049 | 0.016 | -0.002 | 0.036 | -0.032 | -0.017 | -0.035 | -0.021 | 0.011 | 0.036 | 0.002 | 0.328 (active) | -0.03
2 | CCNA2 (UniProt P20248) | -0.033 | -0.004 | -0.056 | 0.022 | -0.018 | -0.03 | -0.183 | 0.169 | 0.001 | 0 | 0.044 | 0.011 | -0.002 | 0.037 | -0.017 | 0.005 | -0.012 | -0.029 | 0.176 | 0.019
3 | CDC45 isoform 3 (UniProt O75419) | 0.009 | 0.042 | -0.015 | -0.05 | -0.017 | -0.05 | -0.096 | -0.04 | 0.007 | 0.027 | 0.031 | -0.138 | 0.031 | 0.028 | -0.017 | 0.001 | 0.019 | 0.023 | 0.009 | -0.034
4 | CARNMT1 (UniProt Q8N4J0) | 0.04 | 0.008 | -0.012 | -0.013 | -0.005 | -0.044 | -0.422 (active) | 0.063 | 0.04 | 0.017 | -0.167 | 0.045 | -0.021 | -0.03 | -0.021 | 0.051 | 0.015 | -0.022 | 0.026 | 0.009
5 | CHAC2 (UniProt Q8WUX2) | -0.028 | -0.004 | -0.006 | -0.044 | 0.006 | 0.02 | 0.649 (active) | -0.154 | -0.018 | -0.031 | 0.223 | 0.019 | 0.092 | 0.028 | 0.019 | 0.06 | 0.003 | -0.039 | -0.007 | 0
6 | BCAR1 isoform 6 (UniProt P56945) | 0.038 | 0.018 | 0.015 | -0.065 | -0.018 | -0.003 | 0.064 | -0.012 | 0.032 | -0.038 | 0.074 | -0.009 | 0.009 | -0.032 | 0.012 | 0.018 | 0.014 | 0.009 | 0.08 | 0.065
7 | CDS2 (UniProt O95674) | 0.09 | 0.041 | 0.027 | 0.026 | 0.005 | -0.006 | 0.015 | 0.004 | -0.053 | 0.037 | -0.037 | 0.116 | -0.036 | 0.04 | -0.021 | 0.027 | 0.007 | 0.012 | 0.033 | 0
8 | CDK13 (UniProt Q14004) | -0.124 | -0.031 | -0.061 | 0.002 | -0.123 | 0.106 | -0.09 | 0.04 | 0.074 | -0.036 | 0.287 (active) | -0.1 | -0.044 | 0.139 | -0.184 | -0.005 | -0.033 | 0.043 | 0.078 | 0.007
9 | ATG4A (UniProt Q8WYN0) | -0.045 | 0.033 | 0.012 | -0.047 | -0.015 | 0.008 | 0.027 | -0.045 | 0.034 | -0.043 | 0 | -0.104 | 0.042 | 0.036 | 0.01 | 0.037 | -0.087 | -0.016 | -0.001 | 0.052
10 | BOLA2 (UniProt Q9H3K6) | -0.086 | -0.043 | 0.129 | -0.068 | 0.004 | 0.067 | 0.604 (active) | -0.04 | -0.033 | -0.038 | 0.02 | 0.015 | -0.065 | 0.023 | -0.052 | 0.036 | -0.057 | -0.006 | 0.009 | -0.03
11 | CCNYL1 (UniProt Q8N7R7) | -0.072 | 0.003 | -0.046 | 0.031 | -0.046 | 0.012 | -0.188 | 0.269 | 0.051 | 0.034 | -0.074 | -0.076 | 0.061 | 0.024 | 0.055 | 0.011 | 0.032 | -0.012 | 0.032 | 0.101
12 | BRAT1 (UniProt Q6PJG6) | 0.011 | -0.014 | 0.042 | -0.086 | -0.046 | 0.055 | -0.023 | -0.007 | 0.016 | 0.037 | -0.018 | -0.143 | 0.031 | -0.046 | -0.041 | 0.01 | 0.024 | -0.008 | 0.018 | -0.007
13 | CD63 (UniProt P08962) | -0.079 | 0.084 | 0.037 | -0.036 | 0.023 | -0.011 | -0.593 (active) | 0.175 | 0.073 | 0.057 | -0.184 | 0.023 | -0.013 | 0.089 | -0.101 | 0.046 | -0.055 | 0.01 | -0.02 | -0.023
14 | CEP76 (UniProt Q8TAP6) | -0.099 | -0.023 | 0.085 | -0.093 | 0 | -0.026 | -0.04 | 0.053 | 0.047 | 0.085 | -0.031 | -0.015 | 0.03 | 0.084 | -0.023 | -0.006 | 0.005 | 0.002 | 0 | 0.001
15 | CASP9 (UniProt P55211) | -0.017 | 0.001 | -0.002 | 0.025 | 0.029 | -0.061 | -0.013 | 0.005 | 0.003 | 0.045 | -0.01 | -0.043 | -0.021 | 0.039 | -0.014 | 0.023 | -0.077 | 0.014 | 0.017 | 0.052
16 | CCNH (UniProt P51946) | -0.025 | 0.001 | -0.035 | 0.036 | 0.003 | -0.034 | 0.054 | -0.062 | -0.036 | 0.033 | 0.006 | 0.016 | -0.015 | 0.026 | -0.018 | 0.033 | -0.047 | -0.005 | -0.007 | 0.024
